Results on 30 sequences are retold here after PMC9838217, “Structure of SALL4 zinc finger domain reveals link between AT-rich DNA binding and Okihiro syndrome”.

What all share (assay): HT-SELEX; high values mean tight binding
What all share (conditions): protein: recombinant; vector His6-GST; dsDNA, one strand shown

In assay [1] the target is T1, SALL4 ZFC4 WT (HT-SELEX) (Mus musculus, UniProt Q8BX22 870-940).
T1 sequence: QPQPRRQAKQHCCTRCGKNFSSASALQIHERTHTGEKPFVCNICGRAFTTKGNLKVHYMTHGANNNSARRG
Put shortly:
(§1)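 Binding signal is expressed as fold change in each canonical k-mer's read fraction over the initial random library. To obtain it, 1 µg of purified recombinant mouse SALL4 zinc finger cluster 4 (residues 870–940) was incubated for 10 min at room temperature with library DNA (1.5 µg first cycle, 200 ng later cycles) in 100 µl of 10 mM Tris–HCl pH 7.5, 50 mM NaCl, poly(dI-dC) and DTT. Ni2+ bead-captured complexes went through washing, PCR amplification and reselection for up to 6 cycles, in triplicate, before MiSeq sequencing and scanning for 6-mers.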

Assay [2] deals with T2, SALL4 ZFC4 R900W (HT-SELEX) (Mus musculus, UniProt Q8BX22 870-940, R900W).
T2 sequence: T1 sequence with R31W
In a few lines:
as §1

In assay [3] the target is T3, SALL4 ZFC4 G921D (HT-SELEX) (Mus musculus, UniProt Q8BX22 870-940, G921D).
T3 sequence: T1 sequence with G52D
Put shortly: as §1

Changes are numbered by the printed parent chain.

Regarding ATAAAT, the figures for the binding signal in assay [1], in assay [2] and in assay [3] were 4.06 ± 0.373 fold-change vs cycle 0, 2.56 ± 0.158 fold-change vs cycle 0 and 2.19 ± 0.239 fold-change vs cycle 0, respectively.
The like results for CGTGTC were, in that order, 0.335 ± 0.0147 fold-change vs cycle 0, 0.407 ± 0.0314 fold-change vs cycle 0 and 0.545 ± 0.0369 fold-change vs cycle 0.
Turning to AGTGTG, the binding signal is 0.745 ± 0.0331 fold-change vs cycle 0 in assay [1], 0.85 ± 0.0147 fold-change vs cycle 0 in assay [2] and 0.909 ± 0.0296 fold-change vs cycle 0 in assay [3].
The like results for ACAAGT were, in that order, 1.24 ± 0.0226 fold-change vs cycle 0, 1.4 ± 0.0269 fold-change vs cycle 0 and 1.35 ± 0.0304 fold-change vs cycle 0.
The like results for CATGGA were, in that order, 0.865 ± 0.0271 fold-change vs cycle 0, 0.95 ± 0.0312 fold-change vs cycle 0 and 0.985 ± 0.0405 fold-change vs cycle 0.
With GTCTCA, the binding signal stood at 0.736 ± 0.016 fold-change vs cycle 0 in assay [1], 0.879 ± 0.00912 fold-change vs cycle 0 in assay [2] and 0.938 ± 0.0386 fold-change vs cycle 0 in assay [3].
Turning to ACCGAA, the results for the binding signal in assay [1], in assay [2] and in assay [3] were 0.637 ± 0.01 fold-change vs cycle 0, 0.698 ± 0.028 fold-change vs cycle 0 and 0.776 ± 0.0511 fold-change vs cycle 0, respectively.
The like results for AGATAT were, in that order, 2.61 ± 0.24 fold-change vs cycle 0, 2.08 ± 0.11 fold-change vs cycle 0 and 1.86 ± 0.213 fold-change vs cycle 0.
As for CCTGAG, the binding signal in assay [1] is 0.502 ± 0.0217 fold-change vs cycle 0; in assay [2], 0.614 ± 0.0126 fold-change vs cycle 0; in assay [3], 0.691 ± 0.0156 fold-change vs cycle 0.
The like results for GGCTTA were, in that order, 0.5567 ± 0.00529 fold-change vs cycle 0, 0.656 ± 0.0181 fold-change vs cycle 0 and 0.763 ± 0.0358 fold-change vs cycle 0.
The like results for AAATCC were, in that order, 1.19 ± 0.0372 fold-change vs cycle 0, 1.27 ± 0.0238 fold-change vs cycle 0 and 1.24 ± 0.0539 fold-change vs cycle 0.
Turning to ACTCCT, the binding signal came to 1.01 ± 0.0205 fold-change vs cycle 0 in assay [1], 1.15 ± 0.052 fold-change vs cycle 0 in assay [2] and 1.144 ± 0.00693 fold-change vs cycle 0 in assay [3].
Consider ATTCGG, for which the binding signal in assay [1] came to 0.592 ± 0.0176 fold-change vs cycle 0; in assay [2], 0.669 ± 0.0177 fold-change vs cycle 0; in assay [3] it was 0.753 ± 0.0617 fold-change vs cycle 0.
The like results for GTAACA were, in that order, 1.36 ± 0.0267 fold-change vs cycle 0, 1.52 ± 0.0694 fold-change vs cycle 0 and 1.39 ± 0.0863 fold-change vs cycle 0.
Take ATTTTA: the binding signal in assay [1] came to 3.12 ± 0.229 fold-change vs cycle 0; in assay [2], 2.24 ± 0.131 fold-change vs cycle 0; in assay [3], 1.98 ± 0.2 fold-change vs cycle 0.
The like results for ATAGAC were, in that order, 1.2 ± 0.024 fold-change vs cycle 0, 1.29 ± 0.0416 fold-change vs cycle 0 and 1.3 ± 0.09 fold-change vs cycle 0.
The like results for ATTCCA were, in that order, 1.45 ± 0.0836 fold-change vs cycle 0, 1.44 ± 0.0779 fold-change vs cycle 0 and 1.38 ± 0.106 fold-change vs cycle 0.
The like results for AAGCTC were, in that order, 0.631 ± 0.0495 fold-change vs cycle 0, 0.76 ± 0.0539 fold-change vs cycle 0 and 0.866 ± 0.0327 fold-change vs cycle 0.
AAATAC: the figures for the binding signal in assay [1], in assay [2] and in assay [3] were 1.75 ± 0.12 fold-change vs cycle 0, 1.68 ± 0.0912 fold-change vs cycle 0 and 1.59 ± 0.0866 fold-change vs cycle 0, respectively.
Regarding CCTCAG, the binding signal in assay [1] came out at 0.494 ± 0.0292 fold-change vs cycle 0; in assay [2], 0.591 ± 0.0293 fold-change vs cycle 0; in assay [3], 0.666 ± 0.0425 fold-change vs cycle 0.
The like results for CTCATA were, in that order, 1.52 ± 0.0984 fold-change vs cycle 0, 1.48 ± 0.0543 fold-change vs cycle 0 and 1.41 ± 0.106 fold-change vs cycle 0.
The like results for AAAATA were, in that order, 3.77 ± 0.346 fold-change vs cycle 0, 2.25 ± 0.159 fold-change vs cycle 0 and 1.96 ± 0.218 fold-change vs cycle 0.
The like results for CTTCGA were, in that order, 0.707 ± 0.0176 fold-change vs cycle 0, 0.789 ± 0.0144 fold-change vs cycle 0 and 0.875 ± 0.0344 fold-change vs cycle 0.
Regarding CCTGTA, the binding signal in assay [1] was determined as 0.809 ± 0.0421 fold-change vs cycle 0; in assay [2] it was 0.915 ± 0.0586 fold-change vs cycle 0; in assay [3], 0.974 ± 0.0591 fold-change vs cycle 0.
Consider TGAGAA, for which the binding signal in assay [1] came out at 1.37 ± 0.0413 fold-change vs cycle 0; in assay [2] it was 1.49 ± 0.0497 fold-change vs cycle 0; in assay [3], 1.38 ± 0.0987 fold-change vs cycle 0.
On to GTTGGA, for which the figures for the binding signal in assay [1], in assay [2] and in assay [3] were 0.713 ± 0.0283 fold-change vs cycle 0, 0.83 ± 0.0624 fold-change vs cycle 0 and 0.883 ± 0.0383 fold-change vs cycle 0, respectively.
Take CGGGAA: the results for the binding signal in assay [1], in assay [2] and in assay [3] were 0.362 ± 0.00736 fold-change vs cycle 0, 0.417 ± 0.0262 fold-change vs cycle 0 and 0.499 ± 0.0534 fold-change vs cycle 0, respectively.
Take AAAGGG: the figures for the binding signal in assay [1], in assay [2] and in assay [3] were 0.754 ± 0.0569 fold-change vs cycle 0, 0.891 ± 0.0422 fold-change vs cycle 0 and 0.879 ± 0.0118 fold-change vs cycle 0, respectively.
The like results for CGTGAC were, in that order, 0.379 ± 0.0323 fold-change vs cycle 0, 0.463 ± 0.0197 fold-change vs cycle 0 and 0.556 ± 0.043 fold-change vs cycle 0.
The like results for AAATTC were, in that order, 1.76 ± 0.142 fold-change vs cycle 0, 1.66 ± 0.0813 fold-change vs cycle 0 and 1.58 ± 0.109 fold-change vs cycle 0.
